# Compound activity deposited in PubChem by National Center for Advancing Translational Sciences (NCATS).
# In the library only some 11% were active in any assay of this set; here they are far more common.
# JMJD2A Tudor: inhibitors of human JMJD2A Tudor domain; O75164; AlphaScreen JMJD2A-Tudor / H3K4me3 peptide binding; Potency, µM (series often up to 114 µM), most hits filed as inhibitors; 390,000 compounds, 4.4% hits; AID 504339; note: nearly all actives have a fitted effect of over 50% in size
# HP1b chromo inh: inhibitors of HP1-beta chromodomain binding to methylated histone tails | AID 540317 | P83916 | 390,000 compounds, 0.56% hits | AlphaScreen HP1-beta / biotin-H3K9me3 peptide binding | Potency, µM (doses to about 114 µM), most hits filed as inhibitors; note: nearly all actives have a fitted effect of over 70% in size
#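 Compound inhibition of the preformed complex between 50 nM HP1-beta and 50 nM biotinylated H3K9me3 peptide was read by AlphaScreen. Buffer was PBS pH 7.4 with 0.01% Tween-20. Incubations ran 30 min at room temperature, with 10 ug/mL donor/acceptor beads.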
# G9a inh: inhibitors of human histone lysine methyltransferase G9a; G9a H3K9 monomethylation, AlphaScreen, 2 h; Potency, µM (top dose mostly 102 µM), usual class: inhibitors; 350,000 compounds, 8.8% hits; note: nearly all actives have a fitted effect of over 75% in size
#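 Signal arises when biotinylated H3K9 peptide, once monomethylated, bridges streptavidin donor and antibody-captured acceptor beads. Enzyme at 20 nM was preincubated 15 min with test compounds; peptide 500 nM and SAM 20 uM then reacted for 2 h.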
# BAZ2B inh: blocks human BAZ2B. 360,000 compounds, 4.4% hits. Potency, µM (highest dose often 114 µM), most hits filed as inhibitors. Q9UIF8. AlphaScreen BAZ2B-H3K14Ac peptide displacement; note: nearly all actives have a fitted effect of over 60% in size
# Target sequence (Q9UIF8 whole entry, looked up): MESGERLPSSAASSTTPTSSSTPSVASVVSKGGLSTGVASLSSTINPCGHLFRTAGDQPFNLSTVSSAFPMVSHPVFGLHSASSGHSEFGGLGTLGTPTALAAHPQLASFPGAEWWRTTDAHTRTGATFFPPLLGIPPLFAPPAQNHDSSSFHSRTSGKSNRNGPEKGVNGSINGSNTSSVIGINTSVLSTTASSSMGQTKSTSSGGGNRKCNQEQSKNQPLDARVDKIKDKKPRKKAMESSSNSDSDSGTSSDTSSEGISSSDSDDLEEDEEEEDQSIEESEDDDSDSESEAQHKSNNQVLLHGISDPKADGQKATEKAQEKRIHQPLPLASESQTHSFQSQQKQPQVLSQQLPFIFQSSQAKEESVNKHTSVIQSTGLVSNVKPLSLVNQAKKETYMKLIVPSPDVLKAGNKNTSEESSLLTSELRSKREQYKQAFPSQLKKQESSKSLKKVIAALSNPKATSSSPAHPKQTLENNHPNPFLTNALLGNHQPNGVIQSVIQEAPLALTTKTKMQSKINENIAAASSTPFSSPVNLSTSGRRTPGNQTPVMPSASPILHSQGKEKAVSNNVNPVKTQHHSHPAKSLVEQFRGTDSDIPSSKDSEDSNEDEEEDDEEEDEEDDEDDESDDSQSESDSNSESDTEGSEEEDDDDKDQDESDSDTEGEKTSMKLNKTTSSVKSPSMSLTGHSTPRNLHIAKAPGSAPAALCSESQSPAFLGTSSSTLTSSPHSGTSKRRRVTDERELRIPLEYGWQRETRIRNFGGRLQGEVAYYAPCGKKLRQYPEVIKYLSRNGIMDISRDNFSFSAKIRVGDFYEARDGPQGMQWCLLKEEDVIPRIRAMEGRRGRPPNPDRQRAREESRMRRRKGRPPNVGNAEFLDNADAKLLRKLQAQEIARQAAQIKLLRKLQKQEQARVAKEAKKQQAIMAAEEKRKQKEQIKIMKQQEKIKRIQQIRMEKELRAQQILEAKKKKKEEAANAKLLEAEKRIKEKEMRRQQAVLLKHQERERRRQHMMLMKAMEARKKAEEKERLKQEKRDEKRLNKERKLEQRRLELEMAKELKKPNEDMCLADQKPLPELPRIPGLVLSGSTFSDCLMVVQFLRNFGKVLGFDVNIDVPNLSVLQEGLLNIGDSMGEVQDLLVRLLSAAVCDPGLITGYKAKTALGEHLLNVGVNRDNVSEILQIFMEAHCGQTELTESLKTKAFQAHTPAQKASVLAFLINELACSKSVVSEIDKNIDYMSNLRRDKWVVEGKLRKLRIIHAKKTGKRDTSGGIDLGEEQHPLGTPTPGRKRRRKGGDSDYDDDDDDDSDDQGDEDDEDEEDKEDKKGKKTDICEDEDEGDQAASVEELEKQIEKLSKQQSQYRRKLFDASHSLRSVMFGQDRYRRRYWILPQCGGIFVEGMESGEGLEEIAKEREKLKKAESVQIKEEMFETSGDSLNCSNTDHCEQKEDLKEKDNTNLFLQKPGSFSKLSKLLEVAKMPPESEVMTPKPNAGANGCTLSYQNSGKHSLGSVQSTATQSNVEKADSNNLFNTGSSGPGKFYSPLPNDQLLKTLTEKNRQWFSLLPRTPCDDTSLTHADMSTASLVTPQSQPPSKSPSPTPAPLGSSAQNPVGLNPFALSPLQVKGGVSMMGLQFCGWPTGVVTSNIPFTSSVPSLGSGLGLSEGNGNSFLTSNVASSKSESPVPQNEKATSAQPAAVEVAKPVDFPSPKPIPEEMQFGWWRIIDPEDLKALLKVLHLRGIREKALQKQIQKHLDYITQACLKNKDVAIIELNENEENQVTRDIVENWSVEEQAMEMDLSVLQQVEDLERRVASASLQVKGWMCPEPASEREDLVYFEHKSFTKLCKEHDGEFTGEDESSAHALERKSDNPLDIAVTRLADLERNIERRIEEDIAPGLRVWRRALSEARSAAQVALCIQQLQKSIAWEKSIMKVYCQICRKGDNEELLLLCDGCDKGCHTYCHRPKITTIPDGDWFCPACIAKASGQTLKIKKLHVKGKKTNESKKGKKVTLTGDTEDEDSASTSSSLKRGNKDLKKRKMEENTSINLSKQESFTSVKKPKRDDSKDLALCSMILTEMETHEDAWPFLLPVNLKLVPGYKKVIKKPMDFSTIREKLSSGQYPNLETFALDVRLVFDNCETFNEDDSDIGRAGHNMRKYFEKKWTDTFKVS
#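 AlphaScreen displacement: compounds (up to 110uM) incubated 30 min at room temperature with a preformed 50 nM BAZ2B/50 nM biotinylated H3K14Ac peptide complex in PBS pH 7.4 with Tween-20. Donor and acceptor beads at 10 ug/mL final added, 20 min light-protected before reading.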
# L3MBTL1 inh: blocks human L3MBTL1; Q9Y468; AlphaScreen L3MBTL1–H3K9me1 peptide binding; Potency, µM (doses to about 57.1 µM), hits mostly inhibitors; 230,000 compounds, 0.66% hits; AID 485360; note: nearly all actives have a fitted effect of over 60% in size
#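 AlphaScreen assay: L3MBTL1 (50 nM final) was preincubated 30 min at room temperature with biotinylated H3(1-15)K9me1 peptide (75 nM final), then 30 min with library compounds; streptavidin donor and nickel chelate acceptor beads (10 ug/mL final) added, 30 min dark.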
# A number is an active result; . = inactive; ? = inconclusive; / = no result given; [ ] = remark or other dose. Calls come from the whole dose curve; as a rule, active = well fitted inhibition curve with a large enough effect; inconclusive = small, poorly fitted or top-dose-only effect; inactive = no such curve, though single readings can be large or run the other way.
SMILES,JMJD2A Tudor,HP1b chromo inh,G9a inh,BAZ2B inh,L3MBTL1 inh
COC(=O)c1sccc1NC(=S)N1CCCCC1C (stereo not drawn),.,.,?,.,/
CN(C)CCCN1C(=O)c2oc3ccc(Cl)cc3c(=O)c2C1c1cccnc1 (stereo not drawn),.,.,50.1µM,.,.
CCn1c(SCC(=O)N/N=C/c2ccc(C)o2)nnc1-c1ccc(C(C)(C)C)cc1,?,.,?,.,.
O=S(=O)(c1ccc2c(c1)OCCO2)N1CCN(S(=O)(=O)c2ccc(Br)cc2F)CC1,.,/,/,/,/
O=S(=O)(Nc1ccc(-c2ccc(N3CCCC3)nn2)cc1)c1cc(F)ccc1F,.,.,.,.,/
Cc1cc(Br)ccc1NC(=O)CSc1c2c(nc3ccccc13)CCC2,.,.,.,/,/
CC(=O)Nc1ccc(C=NNc2ccc(S(=O)(=O)Nc3ccccc3C(=O)O)cc2[N+](=O)[O-])cc1,50.1µM,?,/,/,?
CC[C@@]1(c2ccccc2)C(=O)N(C(=O)OC)N1C(=O)OC,.,.,28µM,.,.
Cn1nnnc1Sc1ncnc2scc(-c3cccc(N)c3)c12,.,/,/,/,/
C(=N\Nc1nc(-c2ccccc2)cs1)/c1ccncc1,?,.,50µM,?,.
O=C(Nc1nnc(-c2cccnc2)o1)c1cccc([N+](=O)[O-])c1,/,/,.,?,/
COc1ccc(-c2ccc(CCC(=O)O)n2CC(=O)Nc2cccc(Cl)c2C)cc1,.,.,?,?,/
CCOC(=O)c1cc(C#N)c(SCC(=O)c2cc(C#N)c(SC)nc2C)[nH]c1=O,79µM,.,50µM,.,.
CCOc1ccc(NC(=O)CCSc2nc(-c3ccc4c(c3)OCO4)cc(C(F)(F)F)n2)cc1,.,.,.,.,/
S=c1[nH]nc(C2CCCCC2)n1/N=C/c1ccccc1Br,18µM,?,7.1µM,.,/
Cc1ccc(NC2=C(N3CCCCC3)C(=O)c3ccccc3C2=O)cc1,14.1µM,?,5.62µM,.,.
CCOc1ccc(NC(=O)CSc2oc(-c3ccc(C)cc3)nc2S(=O)(=O)c2ccc(C)cc2)cc1,.,.,.,?,/
O=C(c1cccc(F)c1)N1CCC2(CCN(Cc3ccccc3)CC2)CC1,/,/,.[12.7 µM],/,/
CC(C)n1cnc2c(=S)nc[nH]c21,?,.,0.794µM,50.1µM,.
O=C(N/N=C/c1sc2ccccc2c1O)c1ccccc1,?,.,?,?,.
O=C1c2oc3ccc(Cl)cc3c(=O)c2C(c2ccccn2)N1CCCN1CCOCC1 (stereo not drawn),.,.,20µM,?,.
O=C1c2ccccc2C(=O)N1c1ccc2ncccc2c1,.,.,/,/,/
O=C(NC(=S)N1CCCCCC1)c1ccccc1,.,.,/,?,/
Cc1ccccc1C(=O)N(Cc1ccc(N(C)C)cc1)Cc1ccco1,44.7µM,?,12.6µM,35.5µM,/
CCOC(=O)c1ccc(S(=O)(=O)N2CCN(CC(O)COc3ccc(C#N)cc3)CC2)cc1 (stereo not drawn),20µM,.,35.5µM,56.2µM,/
SMILES,JMJD2A Tudor,HP1b chromo inh,G9a inh,BAZ2B inh,L3MBTL1 inh
CC(C)Oc1ccc(OCCn2c(S(=O)(=O)O)nc3c(N)ncnc32)cc1,.,.,?,.,/
COc1cc(CN2CCN(c3ccccc3C)CC2)cc([N+](=O)[O-])c1O,4µM,?,79µM,?,.
CCCC(=O)Nc1nc(-c2ccc(OC)cc2)cs1,.,.,.[12.7 µM],.,/
CCN(CC)c1ccc(N=Nc2nn(C)c(C)c2[N+](=O)[O-])cc1,?,14µM,?,10µM,?
Cc1ccc(-n2nc(C(=O)Nc3ccc(F)cc3F)c3c4ccccc4n(C)c3c2=O)cc1,.,.,.,/,/
O=C(Nc1cccs1)Nc1c(F)c(F)c(F)c(F)c1F,.,.,.,?,.
CCOc1ccccc1C(=O)N/N=C/c1coc2ccc(Cl)cc2c1=O,.,.,.,.,/
CC1=C(c2ccc(C)c(C)c2)S(=O)(=O)N=C1N1CCC(C(=O)NCCc2ccc(Cl)cc2)CC1,.,.,.,.,/
O=C(O)c1ccccc1C(=O)Nc1ccc(S(=O)(=O)Nc2nccs2)cc1,.,.,.,50.1µM,.
C/C(=N\NC(=O)C1COc2ccccc2O1)c1ccccn1 (stereo not drawn),50.1µM,.,.,25.1µM,?
COc1cc(/C=C2\CC/C(=C\c3ccc(OCCO)c(OC)c3)C2=O)ccc1OCCO,.,.,45µM,.,.
O=C(Nc1nnc(-c2ccc(Br)cc2)o1)C1=COCCO1,.,.,.,?,.
COc1ccc(OCC(=O)Nc2c3c(nn2-c2ccccc2)CS(=O)(=O)C3)cc1,.,.,/,.,/
COc1ccc(S(=O)(=O)N(CC(=O)Nc2ccc(F)c(Cl)c2)c2ccc(C)cc2)cc1OC,.,.,.,.,/
Cc1ccc2ccccc2[n+]1CCCS(=O)(=O)[O-],.,.,50.1µM,.,.
Cc1ccc(NP(=O)(c2ccc(N(C)C)cc2NC(=O)c2cccs2)N2CCOCC2)cc1Cl (stereo not drawn),?,.,79µM,.,.
C=CCn1c(C)cc(C(=O)CSc2nc(N)cc(N)n2)c1C,.,.,31.6µM,?,.
COc1ccc(/C=N/NC(=O)CN2CCN(Cc3ccccc3)CC2)cc1Br,.,.,.,.,.
O=C(CC1C(=O)NCCN1Cc1cccc(Oc2ccccc2)c1)NCCc1cnccn1 (stereo not drawn),.,.,/,.,.
CC(C)(C)OC(=O)NCC12C=CC(O1)C1C(=O)N(Cc3ccccc3)C(=O)C12 (stereo not drawn),.,.,10µM,.,.
CC(=O)N(C)/C=C1\Sc2ccccc2C1=O,.,.,.,.,.
O=C(NNC(=O)[C@H]1CC=CC[C@H]1C(=O)O)c1ccc(Cl)cc1Cl,.,.,.,.,/
O=C(CCCCC(=O)NNC(=O)COc1ccccc1)NNC(=O)COc1ccccc1,.,.,35.5µM,.,/
COC(=O)C1=C[C@@H](C(=O)OC)C2C3=C(C(=O)[C@]2(C)NC(=O)c2ccccc2)[C@H](C)[C@@H]2C(=O)N(C)C(=O)[C@@H]2[C@@H]3C1 (stereo partly drawn),.,.,/,/,/
COCCCNCCCCOc1ccc(OCc2ccccc2)cc1,20µM,?,/,45µM,.
SMILES,JMJD2A Tudor,HP1b chromo inh,G9a inh,BAZ2B inh,L3MBTL1 inh
CCc1nnc(NS(=O)(=O)c2ccc(NC(=S)NC(=O)c3ccc(Br)cc3)cc2)s1,?,.,.,?,.
Cc1ccc2c(c1)N(C(=O)c1ccco1)C(C)(C)c1ssc(=S)c1-2,14µM,?,11µM,10µM,/
O=C(c1ccco1)N1CCN(Cc2nnc(-c3ccccc3F)o2)CC1,?,.,70.8µM,.,/
Cc1ccc(C(=O)Nc2cc3c(cc2N2CCCCC2)n(C)c(=O)n3C)cc1,.,.,.,.,/
O=C1Nc2ccccc2C1C(C[N+](=O)[O-])c1ccccn1 (stereo not drawn),.,.,35µM,?,/
OCc1ccccc1SSc1ccccc1CO,14.1µM,?,/,/,/
CCCCOc1ccc(/C(O)=C2/C(=O)C(=O)N(CCN(C)C)C2c2ccc(O)c(OC)c2)cc1 (stereo not drawn),.,.,?,.,.
